Bioassay records (PubChem BioAssay)
Sampled rows, rich in hits. Any-hit rate of the full collection: about 2.4%.
Pol iota inh – qHTS for Inhibitors of Polymerase Iota | DNA polymerase iota (Homo sapiens), Q9UNA4 | Pol iota fluorescent replication assay, 10 min | Potency, µM (top dose mostly 115 µM), for inactives: top-dose activity, negative = inhibition, actives largely listed as inhibitors | 1% of 390,000 active
Target sequence (Q9UNA4 whole entry, looked up): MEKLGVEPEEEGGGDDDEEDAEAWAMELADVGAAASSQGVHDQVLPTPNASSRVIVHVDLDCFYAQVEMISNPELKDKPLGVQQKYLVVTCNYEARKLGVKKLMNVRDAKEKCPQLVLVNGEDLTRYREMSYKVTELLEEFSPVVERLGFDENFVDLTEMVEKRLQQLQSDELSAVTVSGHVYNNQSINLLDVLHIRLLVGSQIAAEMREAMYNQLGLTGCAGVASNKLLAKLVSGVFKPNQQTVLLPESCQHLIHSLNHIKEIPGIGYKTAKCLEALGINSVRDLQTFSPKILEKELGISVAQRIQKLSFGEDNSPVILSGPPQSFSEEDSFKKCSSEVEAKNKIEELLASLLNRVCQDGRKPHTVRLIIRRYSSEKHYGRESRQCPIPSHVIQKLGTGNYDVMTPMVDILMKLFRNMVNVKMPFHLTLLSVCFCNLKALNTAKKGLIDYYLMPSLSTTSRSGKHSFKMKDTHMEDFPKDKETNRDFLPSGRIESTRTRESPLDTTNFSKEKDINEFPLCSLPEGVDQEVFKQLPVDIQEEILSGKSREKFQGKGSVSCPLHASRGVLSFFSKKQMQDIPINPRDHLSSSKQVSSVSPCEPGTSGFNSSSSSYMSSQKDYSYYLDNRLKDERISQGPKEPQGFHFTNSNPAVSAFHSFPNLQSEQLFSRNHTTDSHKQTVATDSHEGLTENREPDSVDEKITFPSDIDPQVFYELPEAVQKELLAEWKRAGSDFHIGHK
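Fluorescent replication assay read twice, at 0 min and 10 min after adding 50 nM (final) substrate. Enzyme (10 nM) and compounds were first incubated 15 min at room temperature; enzyme-free buffer wells were negative controls.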
L3MBTL1 block – qHTS Assay for the Inhibitors of L3MBTL1; Lethal(3)malignant brain tumor-like protein 1 (Homo sapiens), Q9Y468; AlphaScreen L3MBTL1–H3K9me1 peptide binding; Potency, µM (top dose mostly 57.1 µM), for inactives: top-dose activity, negative = inhibition, most hits filed as inhibitors; 0.66% of 230,000 active; AID 485360, 2010; further: on the % scale 0 is the no-effect control and ±100 the full control effect; nearly all actives have a fitted effect of over 60% in size
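Displacement of a biotinylated histone H3(1-15) peptide monomethylated at Lys9 (75 nM) from L3MBTL1 (50 nM) was measured by AlphaScreen after a 30 min room-temperature compound incubation; cefsulodin titration served as intraplate control.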
POLH inh – qHTS for Inhibitors of Polymerase Eta; DNA polymerase eta (Homo sapiens), Q9Y253; recombinant Pol eta, fluorescent DNA replication assay; 1.2% of 390,000 active; Potency, µM (series often up to 114 µM), for inactives: at the highest dose activity change, negative = inhibition, usual class: inhibitors; further: on the % scale 0 is the no-effect control and ±100 the full control effect
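Fluorescent replication assay: 50 nM final substrate added after a 15 min room-temperature compound preincubation with 10 nM enzyme. Signal taken at 0 min and again at 10 min.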
POLK inh – qHTS for Inhibitors of Polymerase Kappa | AID 588579, 2011 | Potency, µM (titrated, usually from 107 µM), for the others: top-dose activity, negative = inhibition, usual class: inhibitors | purified Pol kappa, fluorescent DNA synthesis assay, 10 min | 0.53% of 400,000 active; further: on the % scale 0 is the no-effect control and ±100 the full control effect
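Readout: fluorescence, taken kinetically at 0 and 10 min. Conditions: 10 nM Pol kappa, 15 min RT compound preincubation, 50 nM substrate final. Controls: enzyme-free buffer wells.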
Pol beta inh – qHTS Assay for Inhibitors of DNA Polymerase Beta; P06746; Pol beta primer extension/strand displacement, fluorescence kinetic; Potency, µM (top dose mostly 114 µM), without a hit: at the top dose activity change, negative = inhibition, hits mostly inhibitors; 1.3% of 340,000 active; further: on the % scale 0 is the no-effect control and ±100 the full control effect
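Values derive from four-parameter Hill fits of normalized kinetic data: reads at 0 and 10 min following addition of 50 nM substrate to 10 nM Pol beta preincubated 15 min with compound.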
* hit, by the source's call; ? = inconclusive; . = not tested or not shown; [ ] = another dose, or the depositor's remark. The call rests on the fitted dose curve; in most records, active means well fitted curve in the direction sought with a large enough effect; inconclusive means small, poorly fitted or top-dose-only effect, or another doubt; inactive means no such curve, though single readings can be large; an effect the other way counts as inactive or inconclusive. Potency means the concentration at half of the fitted maximal effect.

SMILES	Pol iota inh	L3MBTL1 block	POLH inh	POLK inh	Pol beta inh
CCOc1ccc(NC(=O)NNC(=O)c2cc3ccccc3cc2O)cc1	79µM*	.	8%	-44%	?
COc1cc(C2NC(=O)NC(c3ccccc3)=C2C(C)=O)cc(Cl)c1OCC(=O)O (configuration not stated)	37%	.	28µM*	-20%	1%
CC(C)(C)c1ccc(OCC(=O)Nc2ccc(C(=O)Nc3ccccc3C(=O)O)cc2)cc1	9%	.	79µM*	-28%	-13%
COc1ccc(-n2c(Cc3cccn3C)nnc2SCC(=O)NCc2ccc(F)cc2)cc1	52%	-13%	-23%	12%	-26%
CC(C)(C)N1C(=O)c2ccc(C(=O)O)cc2C1=O	-7%	2%	-7%	-11%	1%
CCOC(=O)C1=C(C)N[C@@]2(O)c3ccccc3C(=O)[C@@]12O	14%	-4%	-11%	-6%	21%
CO[C@]1(C2=NCCN2)COc2ccccc2O1	.	.	.	-4%[19.4 µM]	.
CCN(CC)CCNC(=O)c1cc2c(-c3ccc(Cl)cc3)nn(C)c2s1	?	.	10%	-17%	16µM*
CCN1/C(=C/C=C/c2oc3ccc4ccccc4c3[n+]2CC)Oc2ccc3ccccc3c21	79µM*	?	32µM*	45µM*	6.3µM*
COc1ccc2[nH]c(=O)c(CN(CCO)S(=O)(=O)c3ccc(C)cc3)cc2c1	21%	-5%	-20%	-21%	-5%
COc1cc(NC(=O)C2=CC(c3ccc(F)cc3)=NS(=O)(=O)N2C)cc(OC)c1OC	10%	.	-17%	-2%	-10%
CCc1nn2c(-c3ccco3)ccnc2c1-c1ccccc1	-12%	.	-8%	6%	9%
CC(=O)c1c(C)[nH]c(C(=O)OCC(=O)c2ccc(Br)cc2)c1C	.	.	-15%	.	.
Cc1ccc(OCC(=O)N/N=C\c2ccc(C)o2)c(C)c1	71%	-2%	-20%	-2%	52%
Cc1ccccc1C(=O)Nc1ccccc1OCc1cc(=O)n2ccccc2n1	24%	.	-14%	-9%[60.1 µM]	-1%
CCCn1c(Nc2nc3ccccc3n2C)nc2ccccc21	1%	18µM*	-21%	-2%	29%
CC(C)(C)N1C(=O)Cc2c1nc(N)c1c(N)nc(N3CCCCC3CO)c(C#N)c21 (configuration not stated)	20µM*	?	?	-10%	0%
O=C(CSc1ncc(-c2ccccc2)nn1)NCc1ccco1	?	-3%	-24%	-5%	28µM*
COc1ccccc1N1CCN(c2ccc3c(c2)S(=O)(=O)c2cccc(C(=O)NCc4cccc(F)c4)c2C3=O)CC1	.	.	-7%	.	.
O=C(NCc1ccccc1)c1ccc2c(c1)CCN2S(=O)(=O)c1ccc(Cl)cc1	15%	.	-18%	7%	16%
Cc1cc(C)cc(OCC(=O)NCc2nc(-c3ccccc3)no2)c1	89µM*	12%	-8%	-10%	-29%
Cn1nnnc1SCC1=C(C(=O)O)N2C(=O)[C@@H](NC(=O)[C@H](O)c3ccccc3)[C@H]2SC1	3.2µM*	?	1.3µM*	1.6µM*	10µM*
Cc1c([N+](=O)[O-])cc(N2C(=O)C=CC2=O)cc1[N+](=O)[O-]	10µM*	.	-14%	?	.
O=C(N/N=C/c1ccc(OC(=O)c2cccs2)cc1)c1cccc(F)c1	-15%[58.9 µM]	0%	-26%	-24%	8.9µM*
CC(=O)NCCn1c(SCC(=O)NCCC(C)C)nc2ccccc2c1=O	-9%	-1%	-12%	22µM*	20%
CCOc1ccc(-c2ccc(SCC(=O)Nc3nnc(CC)s3)nn2)cc1	80%	.	-9%	-14%	-3%
CCc1ccc(C(=O)C[N+]2(C)CCOCC2)cc1	34%	.	.	9%	.
